Source: PubChem BioAssay (several laboratories)
Most compounds without a hit are left out; they make up all but 4.7% or so of the library.
Calb FLC – C. albicans growth modulation with fluconazole | C. albicans CaCi-2 (fluconazole-resistant clinical isolate) + fluconazole, Alamar Blue growth, 48 h | growth inhibition, % (no concentration beside the values) | hit rate 0.57% among 300,000 | AID 1979;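 active means growth inhibition above about 58% in most replicates, limit read from the data, passing the limit was not always enough; inconclusive means exactly half the replicates above a set limit; inactive means most replicates below a set limit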;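 further: all wells also contain fluconazole at 8 µg/ml as a sub-toxic cotreatment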
tim10-1 inh – inhibits growth of tim10-1 mutant yeast | S. cerevisiae tim10-1 ts strain growth, BacTiter-Glo, 24 h | inhibition, % at 20 µM | hit rate 2.2% among 330,000 | AID 463190;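 active means inhibition of at least 40%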;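 further: mutant grown at 25 °C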
tim23-1 inh – inhibits growth of tim23-1 mutant yeast. hit rate 1.3% among 330,000. S. cerevisiae tim23-1 growth, BacTiter-Glo luminescence, 24 h. inhibition, % at 20 µM;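 active means growth inhibition of the mutant yeast at or above 50%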;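 further: temperature-sensitive mutant grown at 25 °C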
SKKanGAS inh – inhibitors of SKKanGAS S. pyogenes growth in kanamycin (SK-promoter or general growth effect); BacTiter-Glo, 6 h; hit rate 1.3% among 300,000; inhibition, % at 7.5 µM; AID 1662;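 active means mean replicate score, as percent of positive control median, at least 50; inconclusive means mean below 50 but one replicate at or above 50; inactive means mean and every replicate below 50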;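 further: strain carries kanamycin resistance gene driven by streptokinase promoter and grows in 40 µg/ml kanamycin; loss of luminescence reflects streptokinase promoter inhibition or plain growth inhibition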
TIM10 inh – inhibits growth of TIM10 yeast strain; hit rate 1.4% among 330,000; AID 463195; S. cerevisiae TIM10 strain growth, BacTiter-Glo luminescence, 24 h; inhibition, % at 10 µM;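 active means inhibition of 40% or more at the single tested concentration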;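 further: wild-type TIM10 isogenic control strain grown at permissive 25 °C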
PfHsp90 yeast 2 – reduces growth (ATP signal) of yeast expressing P. falciparum Hsp90. inhibition, % at 9.4 µM. S. cerevisiae expressing PfHsp90, BacTiter-Glo ATP, 48 h; yeast lacking PDR1 and PDR3 efflux regulators. hit rate 0.32% among 310,000;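 active means every replicate shows inhibition above about 80%, whatever the replicate mean, limit read from the data; inconclusive means mean inhibition reaches the set limit but some replicate falls short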
tim23-1 conf – confirmation of tim23-1 mutant yeast growth inhibitors; hit rate 83% among 4,400; shares compounds with tim23-1 inh; inhibition, % at 20 µM; AID 463218; S. cerevisiae tim23-1 growth, BacTiter-Glo luminescence, 24 h;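 active means inhibition above about 39% in either of two replicate wells at 20 µM, limit read from the data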;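 further: temperature-sensitive tim23-1 mutant grown at 25 °C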
A number is an active result; . = inactive; ? = inconclusive; / = no result shown.

SMILES | Calb FLC | tim10-1 inh | tim23-1 inh | SKKanGAS inh | TIM10 inh | PfHsp90 yeast 2 | tim23-1 conf
Cc1c(O)c(CN2CCCC2)cc2c3c(c(=O)oc12)CCC3 | . | . | 53 | . | . | . | .
c1ccc(N=Nc2cn[nH]c2-c2ccco2)cc1 | . | . | 51 | . | . | . | 47
CC(=O)c1ccc(-c2ccc([C@H]3[C@H]4C=CC[C@@H](C)[C@@H]4C(=O)N3Cc3ccccc3)c(F)c2)cc1 | . | . | . | . | . | . | /
COc1ccc(OC)c(S(=O)(=O)Nc2cc3c4c(c2)C(C)C(=O)N4CCC3)c1 (stereo not drawn) | . | . | . | . | . | . | /
O=C(c1ccc2nc(Cc3ccccc3F)oc2c1)N1CC[C@H](O)C1 | . | . | . | . | . | . | /
O=C(Nc1ccc(NC(=O)c2cccs2)c(Cl)c1)c1cccs1 | . | . | 51 | . | . | . | 65
CC1CCC2(CC1)NC(=O)N(CC(=O)Nc1cccc(S(=O)(=O)N3CCCC3)c1)C2=O (stereo not drawn) | / | . | . | / | . | . | /
Cc1cccc(C)c1Nc1nnc(SCC(=O)c2ccc(Br)s2)s1 | . | . | 52 | . | . | . | 61
Cc1ccc(C(=O)NNC(=O)c2n[nH]c(=O)c3ccccc23)cc1C | / | . | . | / | . | . | /
CCc1ccc(NC(=O)CNC(=O)[C@@H]2Cc3ccccc3CN2C(=O)OC(C)(C)C)cc1 | . | . | . | . | . | . | /
Cc1nc2ccc(NS(=O)(=O)c3ccc(Br)cc3)cc2s1 | / | . | 51 | / | . | . | .
Cc1cc(N=NC(=O)c2ccccc2O)c2ccccc2c1O | / | . | . | / | . | . | /
S=C(Nc1ccc(Oc2ccccc2)cc1)NC1CCCC1 | . | . | . | . | . | . | /
O=C(NN=Cc1ccccc1)C(Oc1ccccc1)c1ccccc1 (stereo not drawn) | / | / | / | / | / | . | /
NS(=O)(=O)c1cc2c(cc1Cl)NC(c1ccccc1OCC(=O)O)NS2(=O)=O (stereo not drawn) | . | . | . | . | . | . | /
CCOc1ccc(S(=O)(=O)N(CC(=O)NN=C2CCN(C)CC2)c2ccc(C)cc2)cc1 | . | . | . | . | . | . | /
Cc1cc(C)cc(NC(=S)NC(=O)C2CC2)c1 | . | . | 54 | . | . | . | .
Cc1ccc(/C=N/n2c(C3CCCCC3)n[nH]c2=S)cc1 | . | . | 57 | . | . | . | .
CC(=O)NC(c1ccc2ccccc2c1)c1ccc2cccnc2c1O (stereo not drawn) | . | . | 55 | 89 | . | 108 | 71
CCCN1C(=O)C(Cc2nc3ccccc3c(=O)n2-c2ccccc2)c2ccccc21 (stereo not drawn) | . | . | 51 | . | . | . | 49
CCCOc1ccc2ccccc2c1/C=C1\SC(=O)NC1=O | . | . | 55.0 | . | . | 104.9 | 51.1
COc1cccc(/C=N/Nc2nccnc2Cl)c1O | 106.3 | . | 66.5 | . | . | . | 61.0
Oc1c(Cl)cc(Cl)cc1CNc1ccccn1 | . | . | 52.0 | . | . | . | 49.3
C=CCN(CC=C)C(=S)NC(=O)c1ccc(OC)c(Br)c1 | . | . | . | . | . | . | /
FC(F)(F)c1ccc(/C=N/n2c(C3CCCCC3)n[nH]c2=S)cc1 | . | . | 64 | . | . | . | .
SMILES | Calb FLC | tim10-1 inh | tim23-1 inh | SKKanGAS inh | TIM10 inh | PfHsp90 yeast 2 | tim23-1 conf
N#Cc1ccc(NC(=S)NC(=O)C2CCCCC2)cc1 | / | . | 51 | / | . | . | 49
OCCC1CN(Cc2cc3c(cc2Cl)OCO3)CCN1Cc1ccccc1 (stereo not drawn) | . | . | . | . | . | . | /
COc1ccc(-c2coc3cc(O)cc(O)c3c2=O)cc1OC | . | . | . | . | . | . | /
CCn1c(SCC(=O)Nc2oc(C)c3c(C)n[nH]c(=O)c23)nc2sc(C)c(C)c2c1=O | / | . | 55 | . | . | . | .
Cc1ccc(OCc2ccccc2Br)c([N+](=O)[O-])n1 | . | . | . | . | . | . | /
O=C(N/N=C/c1ccccc1F)c1csc2c1CCCC2 | . | . | . | . | . | . | /
Clc1cccc(NCc2cn3cccnc3n2)c1 | . | . | . | . | . | . | /
N#CC1(NC(=O)CSc2nnc(C3CC3)n2C2CC2)CCCCC1 | / | . | . | / | . | / | /
O=C1N(c2ccccc2)C[C@@H]2C[C@@H](c3cc4ccccc4o3)N3CCC[C@@]123 | . | . | . | . | . | . | /
Cc1[nH]c2c(Br)cccc2c1[C@H]1[C@@H](CC#N)C1(C)C | . | . | 51.0 | . | . | . | 46.1
Cc1ccc(O)c(N=Nc2ccccc2)n1 | / | . | 54 | . | . | . | 54
NC1=C(Br)C(=O)c2ccccc2C1=O | . | . | 56 | . | . | . | 52
COc1ccc(C(=O)CC(=O)c2ccccc2O)cc1OC | . | . | . | . | . | . | /
CCn1cc(Br)c(C(=O)Nc2ccc(Cl)cc2Cl)n1 | . | . | 94 | . | . | . | .
COc1ccccc1CNC(=O)C(C)n1cccc1C(=O)c1ccccc1 (stereo not drawn) | . | . | . | . | . | . | /
Oc1ccc(/C=N/Nc2cccc3cccnc23)c(O)c1 | . | . | 58 | . | . | . | 57
OC(COc1ccc(CNCCc2ccccc2F)cc1)CN1CCCCC1 (stereo not drawn) | . | . | . | . | . | . | /
N#CC(C(=O)Nc1cccc(Cl)c1)=C1Nc2ccccc2N1 | . | . | . | . | . | . | /
O=C(/C(=C/O)N=Nc1ccc(Cl)cc1)c1ccncc1 | . | . | 62 | . | . | . | 57
Cc1ccc2oc(=O)c(-c3ccc(O)cc3)c(C)c2c1 | / | . | 52 | / | . | . | 47
CC(=O)NC1C(OCc2cccc(Br)c2)OC(COC(C)=O)C(OC(C)=O)C1OC(C)=O (stereo not drawn) | ? | . | 93 | . | . | . | .
O=C(NCCc1ccc(O)c(O)c1)C1COc2ccccc2O1 (stereo not drawn) | . | . | . | . | . | . | /
CC(=O)c1ccc(NC(=S)NN2C(C)CCCC2C)cc1 (stereo not drawn) | . | . | . | . | . | / | /
Cc1ccc(/C=N/n2c(-c3cccs3)n[nH]c2=S)cc1 | . | . | . | . | . | . | /
Cc1ccc(S(=O)(=O)N2C[C@@H]3[C@H]4CC[C@H](C4)[C@@H]3[C@@H](C)[C@@H]2c2ccn([Si](C(C)C)(C(C)C)C(C)C)c2)cc1 | / | . | . | / | . | / | /
CCCN(CC(=O)Nc1ccccc1OC)C(=O)CCC(=O)c1ccc(OCC)cc1 | / | . | . | / | . | . | /
Cc1ccc(N2C(=O)c3ccccc3C2=O)cc1 | . | . | . | . | . | . | /
CCc1ccc(OCCNc2cc(N3CCNC(C)C3)ccc2[N+](=O)[O-])cc1 (stereo not drawn) | / | . | 56.8 | / | . | . | 58.8
O=C(Nc1ccc2oc(-c3ccccc3)nc2c1)c1cccnc1 | . | . | 56 | . | . | . | 71
